The source of these data is the supplement of paper PMC10849652.

Targets with a hit are over-represented here; the source holds about 8,800 in all. About 0.5% of all pairs of compound and target were hits. Values without a mark were called inactive.

UniProt O00767, sequence (O00767 whole entry, looked up): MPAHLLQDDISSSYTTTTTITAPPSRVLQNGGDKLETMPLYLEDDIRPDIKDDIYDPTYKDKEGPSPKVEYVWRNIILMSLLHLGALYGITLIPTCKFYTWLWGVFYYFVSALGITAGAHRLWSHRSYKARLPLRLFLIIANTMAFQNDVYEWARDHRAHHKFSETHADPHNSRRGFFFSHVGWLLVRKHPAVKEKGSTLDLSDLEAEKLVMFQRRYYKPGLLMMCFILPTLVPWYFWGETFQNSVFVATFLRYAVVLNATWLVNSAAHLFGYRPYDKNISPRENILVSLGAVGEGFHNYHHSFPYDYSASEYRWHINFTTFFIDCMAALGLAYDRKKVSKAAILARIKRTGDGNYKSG
UniProt O75582, sequence (O75582 whole entry, looked up): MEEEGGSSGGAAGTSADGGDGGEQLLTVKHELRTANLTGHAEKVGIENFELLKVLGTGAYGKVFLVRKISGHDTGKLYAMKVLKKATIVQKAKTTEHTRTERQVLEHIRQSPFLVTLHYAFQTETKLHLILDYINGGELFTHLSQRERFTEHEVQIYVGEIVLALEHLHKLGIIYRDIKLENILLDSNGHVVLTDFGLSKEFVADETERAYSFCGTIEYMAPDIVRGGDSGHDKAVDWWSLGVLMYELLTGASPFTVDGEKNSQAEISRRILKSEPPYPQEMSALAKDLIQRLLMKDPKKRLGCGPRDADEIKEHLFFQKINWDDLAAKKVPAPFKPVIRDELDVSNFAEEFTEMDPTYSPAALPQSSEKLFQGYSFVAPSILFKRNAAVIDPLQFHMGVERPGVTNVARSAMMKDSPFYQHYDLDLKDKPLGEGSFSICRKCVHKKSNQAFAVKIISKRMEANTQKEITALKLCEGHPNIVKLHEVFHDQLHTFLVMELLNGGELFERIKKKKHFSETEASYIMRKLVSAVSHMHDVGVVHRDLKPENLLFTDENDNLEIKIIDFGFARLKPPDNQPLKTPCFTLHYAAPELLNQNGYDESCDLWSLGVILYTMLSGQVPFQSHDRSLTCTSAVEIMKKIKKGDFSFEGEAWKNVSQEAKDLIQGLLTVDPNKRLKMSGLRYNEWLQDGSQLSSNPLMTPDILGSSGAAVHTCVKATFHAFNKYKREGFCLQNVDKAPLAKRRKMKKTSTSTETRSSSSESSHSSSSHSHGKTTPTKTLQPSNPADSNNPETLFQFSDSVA
UniProt Q8NBX0, sequence (Q8NBX0 whole entry, looked up): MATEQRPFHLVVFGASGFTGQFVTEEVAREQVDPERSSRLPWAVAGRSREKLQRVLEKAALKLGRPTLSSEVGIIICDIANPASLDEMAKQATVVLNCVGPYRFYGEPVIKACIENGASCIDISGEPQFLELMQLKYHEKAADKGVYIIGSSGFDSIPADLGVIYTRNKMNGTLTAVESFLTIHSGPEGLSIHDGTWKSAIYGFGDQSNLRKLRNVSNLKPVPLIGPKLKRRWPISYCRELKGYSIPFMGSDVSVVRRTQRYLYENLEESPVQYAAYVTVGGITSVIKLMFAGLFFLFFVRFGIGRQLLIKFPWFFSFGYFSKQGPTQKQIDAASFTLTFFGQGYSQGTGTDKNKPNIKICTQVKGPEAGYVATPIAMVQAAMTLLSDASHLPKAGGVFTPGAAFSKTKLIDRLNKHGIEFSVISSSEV
UniProt Q92878, sequence (Q92878 whole entry, looked up): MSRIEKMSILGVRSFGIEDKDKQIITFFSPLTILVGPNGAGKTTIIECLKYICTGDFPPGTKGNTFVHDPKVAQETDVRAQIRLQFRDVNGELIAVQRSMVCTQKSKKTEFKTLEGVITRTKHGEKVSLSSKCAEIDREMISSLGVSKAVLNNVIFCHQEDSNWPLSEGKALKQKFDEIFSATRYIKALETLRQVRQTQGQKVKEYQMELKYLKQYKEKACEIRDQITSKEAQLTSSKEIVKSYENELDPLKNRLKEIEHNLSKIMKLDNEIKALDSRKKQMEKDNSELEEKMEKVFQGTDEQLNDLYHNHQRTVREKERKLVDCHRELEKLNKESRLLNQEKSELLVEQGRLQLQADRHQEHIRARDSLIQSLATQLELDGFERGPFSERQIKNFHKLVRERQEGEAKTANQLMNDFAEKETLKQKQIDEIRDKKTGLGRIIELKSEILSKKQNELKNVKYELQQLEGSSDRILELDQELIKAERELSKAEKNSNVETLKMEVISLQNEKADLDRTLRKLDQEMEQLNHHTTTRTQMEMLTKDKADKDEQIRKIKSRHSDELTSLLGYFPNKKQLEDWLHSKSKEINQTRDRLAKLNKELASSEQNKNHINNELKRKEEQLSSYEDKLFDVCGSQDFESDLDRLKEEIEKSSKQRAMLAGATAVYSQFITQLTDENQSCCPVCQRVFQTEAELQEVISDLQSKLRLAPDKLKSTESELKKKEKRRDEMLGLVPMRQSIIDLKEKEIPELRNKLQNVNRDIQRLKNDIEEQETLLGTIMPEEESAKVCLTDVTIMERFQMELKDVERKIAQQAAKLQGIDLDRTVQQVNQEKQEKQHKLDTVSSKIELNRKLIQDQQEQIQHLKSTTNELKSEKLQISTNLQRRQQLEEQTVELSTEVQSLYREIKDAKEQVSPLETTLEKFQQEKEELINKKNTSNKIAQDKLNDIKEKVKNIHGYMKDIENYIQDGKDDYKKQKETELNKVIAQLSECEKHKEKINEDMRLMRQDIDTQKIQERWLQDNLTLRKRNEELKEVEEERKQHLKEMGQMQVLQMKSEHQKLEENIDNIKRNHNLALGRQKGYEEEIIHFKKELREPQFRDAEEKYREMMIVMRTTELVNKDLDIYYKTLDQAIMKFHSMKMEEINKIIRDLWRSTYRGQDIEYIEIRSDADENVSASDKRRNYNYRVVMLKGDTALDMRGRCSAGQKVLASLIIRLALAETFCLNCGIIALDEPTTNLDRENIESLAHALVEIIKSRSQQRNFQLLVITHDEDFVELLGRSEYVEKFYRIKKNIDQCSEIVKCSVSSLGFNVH
UniProt P78406, sequence (P78406 whole entry, looked up): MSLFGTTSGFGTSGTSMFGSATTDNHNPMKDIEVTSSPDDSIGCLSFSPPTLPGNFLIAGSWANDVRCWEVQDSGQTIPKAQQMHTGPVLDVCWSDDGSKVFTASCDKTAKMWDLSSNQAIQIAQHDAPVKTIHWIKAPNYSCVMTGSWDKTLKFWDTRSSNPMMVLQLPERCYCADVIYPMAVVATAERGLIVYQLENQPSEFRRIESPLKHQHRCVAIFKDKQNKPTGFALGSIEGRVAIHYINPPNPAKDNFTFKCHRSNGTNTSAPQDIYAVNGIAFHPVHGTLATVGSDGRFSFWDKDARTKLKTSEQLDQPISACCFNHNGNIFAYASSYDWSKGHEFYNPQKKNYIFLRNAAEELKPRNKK
UniProt Q9BRS2, sequence (Q9BRS2 whole entry, looked up): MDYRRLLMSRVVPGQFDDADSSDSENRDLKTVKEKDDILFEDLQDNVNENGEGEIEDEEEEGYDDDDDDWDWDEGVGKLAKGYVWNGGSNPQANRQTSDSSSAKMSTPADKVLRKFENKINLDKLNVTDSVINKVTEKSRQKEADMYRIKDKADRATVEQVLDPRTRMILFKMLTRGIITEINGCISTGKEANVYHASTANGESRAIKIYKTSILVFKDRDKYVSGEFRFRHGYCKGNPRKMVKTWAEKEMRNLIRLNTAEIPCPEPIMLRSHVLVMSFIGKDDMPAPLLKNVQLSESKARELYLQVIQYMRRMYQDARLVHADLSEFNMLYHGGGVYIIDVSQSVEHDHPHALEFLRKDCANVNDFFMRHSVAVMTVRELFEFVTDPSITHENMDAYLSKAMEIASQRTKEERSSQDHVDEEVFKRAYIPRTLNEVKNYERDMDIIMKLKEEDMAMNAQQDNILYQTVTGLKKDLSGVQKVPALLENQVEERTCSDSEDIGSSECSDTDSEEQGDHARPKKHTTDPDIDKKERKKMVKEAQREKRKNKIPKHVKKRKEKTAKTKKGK
UniProt Q9UL25, sequence (Q9UL25 whole entry, looked up): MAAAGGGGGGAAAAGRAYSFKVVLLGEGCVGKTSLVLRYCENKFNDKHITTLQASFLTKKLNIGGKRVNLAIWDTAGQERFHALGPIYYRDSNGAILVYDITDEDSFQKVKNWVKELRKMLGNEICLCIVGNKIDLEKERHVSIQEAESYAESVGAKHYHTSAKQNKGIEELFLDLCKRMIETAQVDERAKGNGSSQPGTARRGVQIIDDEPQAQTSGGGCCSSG
UniProt Q6NUQ1, sequence (Q6NUQ1 whole entry, looked up): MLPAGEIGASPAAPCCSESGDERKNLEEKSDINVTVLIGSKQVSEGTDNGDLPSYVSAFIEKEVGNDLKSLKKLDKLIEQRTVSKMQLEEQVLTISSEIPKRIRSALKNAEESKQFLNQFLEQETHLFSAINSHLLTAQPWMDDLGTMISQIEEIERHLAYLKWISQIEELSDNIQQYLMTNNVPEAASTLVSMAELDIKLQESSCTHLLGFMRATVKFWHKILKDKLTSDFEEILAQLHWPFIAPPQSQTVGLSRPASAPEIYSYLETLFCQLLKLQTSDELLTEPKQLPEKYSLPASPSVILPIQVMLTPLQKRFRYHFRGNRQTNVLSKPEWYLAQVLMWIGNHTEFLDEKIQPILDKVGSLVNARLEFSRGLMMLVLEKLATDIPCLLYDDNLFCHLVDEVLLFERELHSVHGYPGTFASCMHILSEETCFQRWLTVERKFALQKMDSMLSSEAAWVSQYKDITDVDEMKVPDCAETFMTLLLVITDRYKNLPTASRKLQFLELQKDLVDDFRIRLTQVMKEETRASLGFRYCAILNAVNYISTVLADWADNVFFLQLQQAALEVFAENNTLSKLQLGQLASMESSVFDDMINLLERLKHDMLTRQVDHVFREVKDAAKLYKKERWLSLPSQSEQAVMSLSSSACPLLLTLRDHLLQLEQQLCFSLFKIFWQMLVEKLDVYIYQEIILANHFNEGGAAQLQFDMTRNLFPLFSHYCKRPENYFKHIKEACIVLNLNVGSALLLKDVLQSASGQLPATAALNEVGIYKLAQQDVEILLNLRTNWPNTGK
UniProt P60059, sequence (P60059 whole entry, looked up): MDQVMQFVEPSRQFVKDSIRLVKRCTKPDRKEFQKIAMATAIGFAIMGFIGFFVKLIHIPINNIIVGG

Compound in this assay: COC(=O)[C@H](CCSC)NC(=O)C1=C(C=C(C=C1)NC[C@H](CS)N)C2=CC=CC=C2
Description: log2 fold change, soluble protein after heating vs DMSO (PISA); higher = thermal stabilisation; K562 lysate, 10 uM; active = over 0.2 and 3.5 SD of the protein, either way, in both replicates (recomputed). The essentials: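 Log-two fold change in thermal stability relative to solvent controls is reported from duplicates. For each sample, crude K562 extract from dounce-homogenised pellets in PBS pH 7.4 with 1 mM MgCl2, at 1 mg/mL protein, was treated with 10 μM compound for 30 min. Aliquots heated for 3 min across 48°C-58°C were pooled, brought to 0.5% NP-40 at 4°C and cleared at 21,000xg for 90 min. The supernatant was quantified by TMTpro 16plex LC-MS/MS with channel sums equalised.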
With RAB21 (UniProt Q9UL25), the log2 fold change is -0.072.
Under RPS6KA5 (UniProt O75582) stands -0.005.
Under RPS26P11 (UniProt Q5JNZ5) stands 0.006.
Take SATB2 (UniProt Q9UPW6): the log2 fold change is -0.022.
The figure for RAPGEF2, A0A2R8YGD3 is 0.021; for RPN2 (UniProt P04844) it is -0.031; for RAI14 isoform 2 (UniProt Q9P0K7) it is 0.083.
With RPS18 (UniProt P62269), the log2 fold change was 0.054.
Consider ROCK1 (UniProt Q13464), for which the log2 fold change is -0.019.
Under RPTOR (UniProt Q8N122) stands -0.007.
Under RAB1B (UniProt Q9H0U4) stands -0.058.
The figure for RIOK1 (UniProt Q9BRS2) is -0.006; for RAE1 (UniProt P78406) it is 0.345 (active); for REEP5 (UniProt Q00765) it is 0.263 (active).
Consider RPLP0P6 (UniProt Q8NHW5), for which the log2 fold change was 0.018.
The figure for SCCPDH (UniProt Q8NBX0) is 0.129; for RINT1 (UniProt Q6NUQ1) it is -0.017; for SEC61G (UniProt P60059) it is 0.067.
Under SEH1L isoform 1 (UniProt Q96EE3) stands -0.077.
Under RAD50 isoform 2 (UniProt Q92878) stands 0.108.
RIOK3 (UniProt O14730): the log2 fold change is 0.132.
Under SEC13 isoform 3 (UniProt P55735) stands -0.039.
For RAC2 (UniProt P15153), the log2 fold change was -0.001.
The figure for SEC24D isoform 2 (UniProt O94855) is -0.163; for SCO2 (UniProt O43819) it is -0.607 (active); for RALGAPA1 isoform 6 (UniProt Q6GYQ0) it is 0.094.
Under RECQL5 (UniProt O94762) stands 0.016.
Consider RRAGA (UniProt Q7L523), for which the log2 fold change is -0.022.
The figure for RPS6KB1 (UniProt P23443) is 0.218.
The figure for RANBP2 (UniProt P49792) is 0.042.
Under RCOR3 isoform 3 (UniProt Q9P2K3) stands 0.088; under SCD (UniProt O00767), 0.076.
